# Over roughly 8,300 sequences, “log2 fold change of degron read counts, EGFP-low vs EGFP+ sorted cells (limma voom), compound-induced degradation” has its median near -1.1; the highest 2% begin near 3.2. The sample holds the highest values, similar sequences and a random draw of the others, so the mix is not that of the screen.
# T1: CRBN, Q96SW2
# T1 chain: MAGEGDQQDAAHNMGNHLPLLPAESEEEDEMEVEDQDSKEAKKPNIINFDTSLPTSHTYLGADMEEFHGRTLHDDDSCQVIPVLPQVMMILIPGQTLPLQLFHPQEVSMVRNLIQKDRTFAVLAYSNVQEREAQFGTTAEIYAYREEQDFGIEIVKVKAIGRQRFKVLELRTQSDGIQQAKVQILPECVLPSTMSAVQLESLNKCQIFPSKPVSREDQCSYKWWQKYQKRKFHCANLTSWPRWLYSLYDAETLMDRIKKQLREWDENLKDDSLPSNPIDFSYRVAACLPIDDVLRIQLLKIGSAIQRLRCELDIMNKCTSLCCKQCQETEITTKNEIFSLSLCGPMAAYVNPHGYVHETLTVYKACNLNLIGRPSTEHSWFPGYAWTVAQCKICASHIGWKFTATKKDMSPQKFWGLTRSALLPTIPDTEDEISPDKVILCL
# Molecular target: T1, CRBN, Q96SW2
# Assay: log2 fold change of degron read counts, EGFP-low vs EGFP+ sorted cells (limma voom), compound-induced degradation; higher = more compound-induced degradation of the degron-EGFP fusion; degrons are variants of IKZF1/3 zinc finger 2; compound dose not given here
# Settings: Jurkat, 18 h
# [1] = compound: compound 19 (5-tert-butyl-thalidomide)
# [2] = compound: compound 22 (5-morpholino-thalidomide)
# [3] = compound: compound 33 (diphenyl IMiD analogue)
# 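Note: pooled lentiviral library of zinc finger degron-EGFP fusions in mCherry-positive Jurkat cells, FACS-sorted after compound exposure, with degron abundance counted by next-generation sequencing.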
Sequence,log2 fold change of degron read counts [1],log2 fold change of degron read counts [2],log2 fold change of degron read counts [3],log2 fold change of degron read counts (compound: thalidomide)
"FLCEVCGAEFTQKGNLLRHIKL [46F_47L_49E_50V_52G_53A_54E_55F_67L_, Q9UKT9]",0.493,-1.2,0.235,1.01
"FYCPICGRSFTQKGNLLRHIKL [46F_47Y_49P_50I_52G_53R_54S_55F_67L_, Q9UKT9]",-1.81,-2.36,-1.67,-2.4
"FHCNQCGHYFTQKGNLLRHIKL [46F_47H_49N_50Q_52G_53H_54Y_55F_67L_, Q9UKT9]",-2.17,-2.71,-2.16,-1.62
"FYCPICGRMFTQKGNLLRHIKL [46F_47Y_49P_50I_52G_53R_54M_55F_67L_, Q9UKT9]",-0.787,-1.23,-0.675,-1.57
"FLCEVCGARFTQKGNLLRHIKL [46F_47L_49E_50V_52G_53A_54R_55F_67L_, Q9UKT9]",-0.109,-1.35,-0.123,2.09
"FGCEVCGARFTQKGNLLRHIKL [46F_47G_49E_50V_52G_53A_54R_55F_67L_, Q9UKT9]",3.86,2.74,-0.6,1.27
"FNCEVCGARFTQKGNLLRHIKL [46F_47N_49E_50V_52G_53A_54R_55F_67L_, Q9UKT9]",2.12,0.955,-0.805,0.249
"FQCEVCGARFTQKGNLLRHIKL [46F_47Q_49E_50V_52G_53A_54R_55F_67L_, Q9UKT9]",-0.109,1.95,1.42,3.71
"FVCEVCGARFTQKGNLLRHIKL [46F_47V_49E_50V_52G_53A_54R_55F_67L_, Q9UKT9]",1.35,2.78,0.984,3.25
"FACEVCGALFTQKGNLLRHIKL [46F_47A_49E_50V_52G_53A_54L_55F_67L_, Q9UKT9]",1.98,-0.613,-0.457,-1.05
"FACEVCGADFTQKGNLLRHIKL [46F_47A_49E_50V_52G_53A_54D_55F_67L_, Q9UKT9]",1.11,-1.42,-1.53,-1.97
"FACEVCGARFTQKGNLLRHIKL [46F_47A_49E_50V_52G_53A_54R_55F_67L_, Q9UKT9]",3.91,3.03,-0.415,1.17
"FKCEVCGARFTQKGNLLRHIKL [46F_47K_49E_50V_52G_53A_54R_55F_67L_, Q9UKT9]",-1.76,-3.02,-3.44,-1.87
"FMCEVCGARFTQKGNLLRHIKL [46F_47M_49E_50V_52G_53A_54R_55F_67L_, Q9UKT9]",0.167,-0.178,1.48,1.48
"FGCEVCGADFTQKGNLLRHIKL [46F_47G_49E_50V_52G_53A_54D_55F_67L_, Q9UKT9]",-1.71,-2.17,-0.906,-1.3
"FGCEVCGALFTQKGNLLRHIKL [46F_47G_49E_50V_52G_53A_54L_55F_67L_, Q9UKT9]",2.18,0.893,1.4,-0.493
"FACDQCGAYFTQKGNLLRHIKL [46F_47A_49D_50Q_52G_53A_54Y_55F_67L_, Q9UKT9]",-1.75,-2.34,-1.85,-2.43

Sequence,log2 fold change of degron read counts [1],log2 fold change of degron read counts [2],log2 fold change of degron read counts [3],log2 fold change of degron read counts (compound: thalidomide)
"FLCSVCGHQFTQKGNLLRHIKL [46F_47L_49S_50V_52G_53H_54Q_55F_67L_, Q9UKT9]",-2.83,-2.7,-2.54,-2.76
"FKCDQCGACFTQKGNLLRHIKL [46F_47K_49D_50Q_52G_53A_54C_55F_67L_, Q9UKT9]",-2.75,-3.31,-3.66,-3.24
"FLCPQCGAIFTQKGNLLRHIKL [46F_47L_49P_50Q_52G_53A_54I_55F_67L_, Q9UKT9]",-1.63,-1.54,-0.716,-0.881
"FKCDICGASFTQKGNLLRHIKL [46F_47K_49D_50I_52G_53A_54S_55F_67L_, Q9UKT9]",-0.288,-2.66,-3.19,-1.69
"FACDVCGAQFTQKGNLLRHIKL [46F_47A_49D_50V_52G_53A_54Q_55F_67L_, Q9UKT9]",1.75,-0.392,-1.04,-1.67
"FCCEICGAVFTQKGNLLRHIKL [46F_47C_49E_50I_52G_53A_54V_55F_67L_, Q9UKT9]",1.77,1.91,2.47,2.16
"FTCEICGAVFTQKGNLLRHIKL [46F_47T_49E_50I_52G_53A_54V_55F_67L_, Q9UKT9]",0.417,1.97,2.08,2.64
"FNCEICGAVFTQKGNLLRHIKL [46F_47N_49E_50I_52G_53A_54V_55F_67L_, Q9UKT9]",1.15,-0.231,0.00137,-0.335
"FWCEICGAVFTQKGNLLRHIKL [46F_47W_49E_50I_52G_53A_54V_55F_67L_, Q9UKT9]",3.33,3.51,2.5,0.916
"FYCEICGAVFTQKGNLLRHIKL [46F_47Y_49E_50I_52G_53A_54V_55F_67L_, Q9UKT9]",3.66,3.6,2.79,1.07
"FMCEICGAVFTQKGNLLRHIKL [46F_47M_49E_50I_52G_53A_54V_55F_67L_, Q9UKT9]",-1.1,-0.16,2.5,1.37
"FACEICGAVFTQKGNLLRHIKL [46F_47A_49E_50I_52G_53A_54V_55F_67L_, Q9UKT9]",3.29,2.39,1.27,0.606
"FFCEICGAVFTQKGNLLRHIKL [46F_47F_49E_50I_52G_53A_54V_55F_67L_, Q9UKT9]",3.46,3.76,2.2,1.64
"FECEICGAVFTQKGNLLRHIKL [46F_47E_49E_50I_52G_53A_54V_55F_67L_, Q9UKT9]",-0.462,-0.764,1.98,2.39
"FHCEICGAVFTQKGNLLRHIKL [46F_47H_49E_50I_52G_53A_54V_55F_67L_, Q9UKT9]",1.69,1.65,1.31,0.109
"FSCEICGAVFTQKGNLLRHIKL [46F_47S_49E_50I_52G_53A_54V_55F_67L_, Q9UKT9]",2.73,1.89,2.49,1.44
"FGCEICGAVFTQKGNLLRHIKL [46F_47G_49E_50I_52G_53A_54V_55F_67L_, Q9UKT9]",2.88,2.6,2.14,1.13
